Screening data as filed in PubChem.
HT1080NT lethal – kills 2HG-producing HT-1080-NT fibrosarcoma cells; Potency, µM (series often up to 46.1 µM), most hits filed as cytotoxic; actives 1.6% (n = 360,000); HT-1080-NT fibrosarcoma viability, CellTiter-Glo ATP luminescence, 48 h;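 also: NT is the 2HG producing partner of a matched IDH1 knockdown line; nearly all actives have a fitted effect of over 55% in size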
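Read-out is CellTiter-Glo luminescence after 10 minutes at room temperature, following 48 hours' compound treatment of HT-1080-NT cells (750 cells/well, RPMI, 5% FBS, 37 degrees C).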
DT40 TDP1 no CPT – qHTS for Inhibitors of human tyrosyl-DNA phosphodiesterase 1 (TDP1): qHTS in cells in absence of CPT; DT40 Tdp1-/- hTDP1 cells, no CPT, ATP luminescence, 48 h; Potency, µM (doses to about 46.2 µM), actives largely listed as inhibitors; actives 15% (n = 420,000); AID 686978, 2013; also: nearly all actives have a fitted effect of over 55% in size
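Readout: luminescence from CellTiter-Glo after 30 min in the dark at RT. Cells: DT40 Tdp1-/- with stable hTDP1, 400/well. Exposure: compounds alone, ≥48 hr, 37 °C.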
HT1080 IDH1KD tx – toxicity to HT-1080 IDH1 knockdown cells (counter line). HT-1080 IDH1 knockdown viability, ATP luminescence, 48 h. actives 2% (n = 360,000). Potency, µM (series often up to 46.1 µM), hits mostly cytotoxic. AID 686971
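HT-1080-IDH1KD cells (IDH1 knocked down), 750/well in RPMI with 5% FBS, treated with compound 48 h at 37 degrees C. Viability by CellTiter-Glo luminescence, normalised to DMSO and no-cell wells; concentration-response curves classed.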
ALOX12 inh – blocks human arachidonate 12S-lipoxygenase; P18054; purified 12hLO, xylenol orange hydroperoxide absorbance; Potency, µM (highest dose often 108 µM), usual class: inhibitors; actives 1.1% (n = 580,000)
Target sequence (P18054 whole entry, looked up): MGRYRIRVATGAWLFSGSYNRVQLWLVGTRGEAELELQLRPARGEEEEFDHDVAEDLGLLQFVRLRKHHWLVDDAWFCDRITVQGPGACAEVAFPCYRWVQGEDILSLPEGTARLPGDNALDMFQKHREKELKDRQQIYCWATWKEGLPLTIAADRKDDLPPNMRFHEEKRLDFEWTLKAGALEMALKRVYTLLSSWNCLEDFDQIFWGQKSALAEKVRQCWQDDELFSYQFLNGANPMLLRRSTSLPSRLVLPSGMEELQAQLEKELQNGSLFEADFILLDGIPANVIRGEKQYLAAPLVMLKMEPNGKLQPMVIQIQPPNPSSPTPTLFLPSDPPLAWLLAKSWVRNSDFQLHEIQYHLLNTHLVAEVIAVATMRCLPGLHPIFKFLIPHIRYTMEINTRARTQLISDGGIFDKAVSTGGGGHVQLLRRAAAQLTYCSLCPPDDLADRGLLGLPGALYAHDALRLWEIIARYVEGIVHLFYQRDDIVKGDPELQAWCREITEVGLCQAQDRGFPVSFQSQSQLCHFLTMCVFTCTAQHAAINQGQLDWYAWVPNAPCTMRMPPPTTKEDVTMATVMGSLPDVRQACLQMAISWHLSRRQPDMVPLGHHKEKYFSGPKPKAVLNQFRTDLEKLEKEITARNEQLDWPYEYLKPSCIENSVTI
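Purified human 12hLO at 150 nM in 25 mM Hepes, 0.01% Triton X-100, pH 7.0, preincubated 15 min at room temperature with compound. Reaction started with 40 uM arachidonic acid, 30 min at room temperature. Hydroperoxide measured by Fe-xylenol orange, 573/405 nm absorbance ratio.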
TDP1 cell CPT – DT40-hTDP1 cell growth loss with CPT | chicken DT40 Tdp1-/-;hTDP1 cells + 20 nM CPT, ATP luminescence, 48 h | Potency, µM (highest dose often 46.2 µM), hits mostly inhibitors | actives 12% (n = 420,000); also: nearly all actives have a fitted effect of over 55% in size
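Chicken DT40 Tdp1-/- cells stably complemented with human TDP1 were seeded at 400 cells/well in medium containing 20 nM camptothecin, exposed to pin-transferred compounds, and grown at 37 °C for at least 48 hr. Viability was read as ATP luminescence.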
IL1B secr inh – inflammasome signaling inhibition, IL-1 beta readout. THP-1 LPS/ATP IL-1B secretion, AlphaLISA, 16 h; hits give low values. activity change, % at 57.5 µM. actives 4.7% (n = 360,000); in the data active = activity change below about -50%; inconclusive = mostly about -30% to -49%
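Secreted IL-1B measured by AlphaLISA bead assay after 16 h compound exposure of THP-1 cells; compounds (final up to 57.5 uM) added 1 h before LPS (250 ng/mL) and ATP (1.25 mM) stimulation; lower signal means less secretion.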
A number is an active result; - = inactive; ? = inconclusive; . = no result shown; ! = not confirmed by another sample; [ ] = dose if it differs, or a comment. Many of the other results were omitted from the sample, so hits are more common in it than they were. Unless noted, calls follow the shape of the dose curve; as a rule, active = well fitted curve in the direction sought with a large enough effect; inconclusive = small, poorly fitted or top-dose-only effect, or another doubt; inactive = no such curve, though single readings can be large; an effect the other way counts as inactive or inconclusive.

SMILES | HT1080NT lethal | DT40 TDP1 no CPT | HT1080 IDH1KD tx | ALOX12 inh | TDP1 cell CPT | IL1B secr inh
CC1=NN(c2nc3ccccc3[nH]2)C(=O)/C1=C/N(C)C | 21µM | ? | 2.9µM | . | 4.6µM | -
Cc1ccc2c(CNCc3ccc(C)o3)c(C(=O)O)n(Cc3ccc(F)cc3)c2c1 | . | 16.4µM | . | - | ? | .
CCCCCCCOc1ccc(OC(=O)c2ccncc2)cc1 | - | 10.3µM | - | - | 9.2µM | -
O=C1CC(N2CCSCC2)C(=O)N1c1cccc(Cl)c1 (stereo not given) | - | - | - | - | - | -
CCC(=O)N1CCc2c(sc3ncnc(N)c23)C1 | . | . | . | - | . | .
Cc1ccc(S(=O)(=O)N2[C@@H](c3ccc(C(C)(C)C)cc3)C(C(=O)O)=CC[C@H]2c2ccc(C(C)C)cc2)cc1 | ? | ? | ? | 40µM | ? | -
CCc1nnc(NS(=O)(=O)c2ccc(N3C(=O)c4ccc(C(=O)O)cc4C3=O)cc2)s1 | - | - | - | - | - | -
O=C(Cn1ncc2c3ccccc3n(Cc3ccccc3F)c2c1=O)NCCCc1ccccc1 | . | 18.4µM | . | - | ? | .
Cc1onc(-c2ccccc2Cl)c1C(=O)OCC(=O)c1c(N)n(C)c(=O)n(C)c1=O | - | 7.3µM | - | - | 7.3µM | -
Cc1ccc(CNC(=O)c2cccc(NC(=O)N3CCSc4ncccc43)c2)cc1 | . | 21µM | . | - | ? | .
CN(c1ccccc1)S(=O)(=O)c1cccc(C(=O)NCc2ccccc2CN2CCCC2)c1 | ? | ? | ? | - | ? | -
COc1ccc(C(=O)OCC(=O)Nc2ccccc2)c(C)c1 | . | . | . | - | . | .
O=C(Nc1cccc(S(=O)(=O)NC2=NCCCCC2)c1)c1cc(-c2ccncc2)nc2ccccc12 | - | 23µM | - | - | ? | ?
CSc1cccc(Nc2cc(C(=O)NCCCN(C)c3ccccc3)c3ccccc3n2)c1 | . | 13µM | . | ? | 15µM | .
CCCn1c(N)c(C(=O)COc2ccc(Br)cc2F)c(=O)n(C)c1=O | - | ? | - | - | 15µM | -
CN(C)CCC(=O)N1c2ccccc2Sc2ccc(C(F)(F)F)cc21 | - | ? | - | ? | 23.1µM | -
CN(Cc1ccc(Cl)cc1)C(c1cc2ccccc2o1)c1nnnn1C(C)(C)C (stereo not given) | - | ? | ? | - | ? | -
O=C(NCc1cccs1)C1CCC(=O)N(Cc2cccc(C(F)(F)F)c2)C1 (stereo not given) | - | ? | - | - | - | -
CCCn1nc(C(=O)OCC(=O)Nc2ccc(Cl)cn2)c2ccccc2c1=O | . | . | . | - | . | .
Cc1ccc(NC(=S)Nc2ccc(Br)cc2)cc1 | - | ? | - | - | - | -
NC(Cc1ccccc1)C(=O)N1CCCCC1 (stereo not given) | - | - | - | - | - | -
COc1ccc(Br)cc1C(=O)Nc1ccccc1N1CCCC1 | ? | ? | - | ? | ? | -
CCCN(C(=O)c1ccc2c(=O)n3c(nc2c1)CCCCC3)c1cccc(Cl)c1 | . | 16µM | . | - | ? | .
CCOc1ccc2oc(C(=O)N(C)CC(=O)Nc3ccc(OCC)c(OCC)c3)c(C)c2c1 | - | 18µM | - | - | ? | -
COc1ccc(-c2noc(C3CCCN(C(=O)c4ccccc4OC)C3)n2)cc1 (stereo not given) | - | 15µM | - | - | ? | -
SMILES | HT1080NT lethal | DT40 TDP1 no CPT | HT1080 IDH1KD tx | ALOX12 inh | TDP1 cell CPT | IL1B secr inh
COc1ccc2cc(C(=O)C3CCCN(C(=O)c4cncs4)C3)ccc2c1 (stereo not given) | - | 11.6µM | - | - | 18.4µM | -
CCc1ccc(-n2c(=O)c3c4c(sc3n(CC(=O)c3ccc(Cl)cc3)c2=O)CCC4)cc1 | . | 2.6µM | . | - | 2.6µM | .
Cc1ccccc1-n1cnc2cc(NCc3cccs3)ccc21 | - | 23µM | ? | - | ? | -
COc1cccc(NC(=O)N2CCC(N(C)S(C)(=O)=O)CC2)c1 | . | . | . | - | . | .
O=S(=O)(Nc1cc(Cl)ccc1-n1cncn1)c1cc(Br)ccc1Br | ? | 5.8µM | ? | ? | 25.9µM | -54.2
COc1ccc(Nc2ncnc3onc(C)c23)c(OC)c1 | . | - | . | - | - | .
COc1ccc(C2c3ccc(O)cc3Oc3ncn4nc(-c5ccccc5Cl)nc4c32)cc1OC (stereo not given) | . | . | . | - | . | .
COc1ccc(N2CCN(C(=O)CS(=O)Cc3nc(-c4ccc(OC)c(OC)c4)oc3C)CC2)cc1 (stereo not given) | - | ? | - | - | ? | -
CCCCn1c(CCCNC(=O)c2ccco2)nc2ccccc21 | - | 15µM | - | - | ? | -
CCOc1cc(N2CCOCC2)c(OCC)cc1NC(=O)CSc1ncccn1 | - | ? | - | - | - | -
Cc1nc(C)c(CCC(=O)Nc2ccccc2F)c(=O)[nH]1 | . | . | . | - | . | .
COC(=O)[C@@]12CCCCN1[C@H](c1ccc(-c3ccc(C(C)=O)cc3)cc1)[C@H]1C(=O)N(C)C(=O)[C@H]12 | - | 15µM | - | - | 12µM | -
Cc1oc(-c2cccc(Cl)c2)nc1CN1CCC(C(=O)NCc2cccnc2)CC1 | - | - | - | - | ? | -
Cc1cc(C(=O)NP(=O)(N2CCOCC2)N2CCOCC2)c(C)n1-c1ccc(Br)cc1 | - | - | - | - | - | -
CCn1nc(C(=O)OCC#N)c2ccccc2c1=O | . | . | . | - | . | .
COc1cnn(-c2ccccc2)c(=O)c1SCc1ccc(Cl)cc1Cl | - | 21µM | - | ? | 29µM | -51
Cc1ccc(NC(=O)c2c3c(nc4ccccc24)C(=O)N(C2CCCCC2)C3)cc1F | . | 12µM | . | - | 8.2µM | .
O=C(CNc1cccc(S(=O)(=O)N2CCCCCC2)c1)Nc1cccc([N+](=O)[O-])c1 | ? | 23µM | ? | - | ? | -
COc1cc(NC(=O)CSCc2cnn(-c3ccccc3)c2-n2cccc2)cc(OC)c1 | - | 14.6µM | - | - | ? | -
O=C(c1ccc2c(c1)C1(CCN(CC3CC3)C1)CN2Cc1ccccc1)N1CCOCC1 (stereo not given) | . | . | . | - | . | .
Cc1cccc(N(Cc2ccccc2)C(=O)C2CCN(C(=O)c3ccccc3C)CC2)c1 | - | 5.8µM | - | - | 12µM | -
COc1ccc(C(CC(=O)Nc2cccc(F)c2)N2Cc3ccccc3C2=O)cc1OC (stereo not given) | . | . | . | - | . | .
CC(C)C[C@@H](CN1CCC[C@@H]1CN1C(=S)NC[C@@H]1Cc1ccc(O)cc1)N1C[C@H](Cc2ccccc2)N(CCc2ccccc2)C1=S | - | ? | - | . | ? | -
CCCn1nc(C(=O)Nc2cc(OCC)c(N3CCOCC3)cc2OCC)c2ccccc2c1=O | -[9.24 µM] | 3.3µM | - | - | 16µM | -
O=C(NCCc1ccc(Cl)cc1)c1nc(-c2cccc(F)c2)n2c1CCCCC2 | . | 9.2µM | . | - | 18.4µM | .
